The results in this text go back to PubChem BioAssay (NCI).

This is part of a sample that, as a whole, favours compounds with a hit. Of some 83,000 tested, about 20% had one in any assay.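 Growth was measured after 48 h exposure to one concentration of compound in 96-well plates. Values under 10 count as active.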 Values without a mark were called inactive. Activity calls are given as the source filed them.

Among the test systems are SR leukemia; RPMI-8226 leukemia; OVCAR-8 ovarian; OVCAR-5 ovarian; OVCAR-4 ovarian; SK-OV-3 ovarian; IGROV1 ovarian; OVCAR-3 ovarian; HS 578T breast; NCI/ADR-RES ovarian; T-47D breast; BT-549 breast; MDA-MB-435 melanoma; SW-620 colon; MCF7 breast; HCT-116 colon; HCC-2998 colon; KM12 colon.
Common to all, as to assay: NCI-60 one-dose screen, 48 h (100 = growth as untreated, 0 = no growth, -100 = all killed)
Settings in all cases: 10 µM unless noted

`COc1cc(-c2nc(NC(C)=O)sc2-c2ccnc(NCCNS(=O)(=O)c3ccccc3)n2)ccc1Cl`: the growth with SR leukemia was 13.1%; in the assay on RPMI-8226 leukemia it was 13.8%; with OVCAR-8 ovarian, 37.6%; in the assay with OVCAR-5 ovarian, 84.9%; in the assay with OVCAR-4 ovarian, 61.6%; in the assay on SK-OV-3 ovarian it was 26.9%. For the same compound, the growth in the assay with IGROV1 ovarian was 51.6%; with OVCAR-3 ovarian it was 25.7%; with HS 578T breast, 27.3%; in the assay on NCI/ADR-RES ovarian it was 93.2%; in the assay with T-47D breast, 41.8%; in the assay with BT-549 breast, -8.24% (active). For the same compound, the growth was -62.3% (active) in the assay on MDA-MB-435 melanoma; 33.3% with SW-620 colon; 14.1% in the assay with MCF7 breast; 12.2% in the assay on HCT-116 colon; 73.2% in the assay on HCC-2998 colon; 25.6% in the assay on KM12 colon.
As for `CCCCCCCC/C=C\CCCCCCCCOc1ccc(CC(=O)NCC[N+](C)(C)C)cc1`, the growth in the assay with SR leukemia is 62.4%; in the assay on RPMI-8226 leukemia it was 40.9%; in the assay with OVCAR-8 ovarian it was 54.8%; in the assay on OVCAR-5 ovarian it was 27.5%; in the assay with OVCAR-4 ovarian it was 72.2%; in the assay with SK-OV-3 ovarian, 93.6%. The growth in the assay with IGROV1 ovarian was 6.27% (active); in the assay on OVCAR-3 ovarian, 83.3%; in the assay with HS 578T breast, 76.7%; with NCI/ADR-RES ovarian, 94.4%; in the assay with T-47D breast it was 85%; in the assay on BT-549 breast it was 74.3%. In addition, the growth is 86.5% in the assay on MDA-MB-435 melanoma; 74.2% with SW-620 colon; 73.7% in the assay with MCF7 breast; 68.2% with HCT-116 colon; 43.1% in the assay on HCC-2998 colon; 35.7% with KM12 colon.
Turning to `COc1cc2cc(NCc3ccc(OC(F)F)cc3)nc(C)c2cc1OC`, the growth in the assay on SR leukemia was 53.1%; in the assay on RPMI-8226 leukemia it was 42.5%; in the assay on OVCAR-8 ovarian it was 71.3%; in the assay on OVCAR-5 ovarian, 56.1%; with OVCAR-4 ovarian, 74.2%; with SK-OV-3 ovarian, 57.6%. Also, the growth in the assay on IGROV1 ovarian is 48.2%; in the assay with OVCAR-3 ovarian, 77%; in the assay with HS 578T breast, 77.6%; in the assay with NCI/ADR-RES ovarian it was 56.3%; in the assay on T-47D breast, 71.1%; with BT-549 breast, 71.8%. The growth in the assay with MDA-MB-435 melanoma was 68.4%; with SW-620 colon, 47.9%; in the assay with MCF7 breast, 86.1%; with HCT-116 colon, 37.3%; in the assay with HCC-2998 colon, 78.2%; in the assay on KM12 colon, 82.8%.
With `COc1ccc(NC(=O)c2sc3nc(C)c(C(O)c4ccccc4)cc3c2N)cc1` (configuration not stated), the growth was 4.79% (active) with SR leukemia; 11.8% in the assay with RPMI-8226 leukemia; 27.6% in the assay with OVCAR-8 ovarian; 37.9% in the assay on OVCAR-5 ovarian; 78% in the assay with OVCAR-4 ovarian; 24.1% with SK-OV-3 ovarian. The growth in the assay on IGROV1 ovarian was 36.6%; with OVCAR-3 ovarian it was 8.68% (active); in the assay with HS 578T breast it was 22.8%; in the assay with NCI/ADR-RES ovarian it was 10.6%; with T-47D breast it was 23.9%; in the assay with BT-549 breast it was 65.8%. For the same compound, the growth in the assay with MDA-MB-435 melanoma was -27.8% (active); in the assay on SW-620 colon it was 25.4%; with MCF7 breast it was 19.1%; in the assay with HCT-116 colon, 21.4%; in the assay with HCC-2998 colon, 19.4%; in the assay with KM12 colon, 20.3%.
Take `COc1ccc2cc(Cn3cc[n+](Cc4ccc5ccccc5c4)c3)ccc2c1`: the growth in the assay with SR leukemia is 9.3% (active); with RPMI-8226 leukemia it was 1.54% (active); in the assay on OVCAR-8 ovarian it was 8.73% (active); in the assay with OVCAR-5 ovarian, 45.6%; in the assay with OVCAR-4 ovarian, 8.75% (active); in the assay with SK-OV-3 ovarian, 29.8%. Besides, the growth was -9.16% (active) with IGROV1 ovarian; 4.18% (active) with OVCAR-3 ovarian; 46.3% in the assay on HS 578T breast; 102% in the assay on NCI/ADR-RES ovarian; -4.51% (active) with T-47D breast; 11.8% in the assay with BT-549 breast. For the same compound, the growth is 7% (active) with MDA-MB-435 melanoma; 44.4% in the assay on SW-620 colon; 40.9% with MCF7 breast; 33.7% with HCT-116 colon; 26.7% in the assay with HCC-2998 colon; -23.2% (active) in the assay with KM12 colon.
Consider `COc1ccc(C/C(C)=C(/c2ccc(OCCN3CCCCCC3)cc2)c2ccc(OC(=O)NCc3ccccc3)cc2)cc1`, for which the growth was -43.2% (active) in the assay on SR leukemia; 52.8% in the assay on RPMI-8226 leukemia; 92.4% with OVCAR-8 ovarian; 91.5% in the assay on OVCAR-5 ovarian; 76% in the assay on OVCAR-4 ovarian; 95.3% in the assay with SK-OV-3 ovarian. Moreover, the growth was 93% in the assay on IGROV1 ovarian; 75.1% with OVCAR-3 ovarian; 75% in the assay on HS 578T breast; 86.8% in the assay with NCI/ADR-RES ovarian; 50.8% in the assay with T-47D breast; 100% with BT-549 breast. Besides, the growth in the assay with MDA-MB-435 melanoma was 95.3%; in the assay on SW-620 colon it was 81.4%; with MCF7 breast, 29.9%; in the assay on HCT-116 colon it was 64.7%; in the assay with HCC-2998 colon, 89.1%; in the assay on KM12 colon, 80.9%.
In the case of `O=C1NC(=O)c2c1c1c3ccccc3[nH]c1c1oc3cc(Br)ccc3c21`, the growth in the assay on SR leukemia was 24.4%; in the assay on RPMI-8226 leukemia, 63.1%; with OVCAR-8 ovarian, 81.8%; in the assay with OVCAR-5 ovarian, 98.9%; in the assay on OVCAR-4 ovarian, 77.4%; in the assay on SK-OV-3 ovarian, 93.8%. In addition, the growth was 36.2% with IGROV1 ovarian; 89.9% in the assay with OVCAR-3 ovarian; 77.3% in the assay with HS 578T breast; 77.3% in the assay on NCI/ADR-RES ovarian; 28.1% in the assay with T-47D breast; 81.3% with BT-549 breast. The growth with MDA-MB-435 melanoma is 76.6%; in the assay on SW-620 colon, 51.5%; in the assay with MCF7 breast it was 36.2%; in the assay with HCT-116 colon, 65.1%; in the assay on HCC-2998 colon it was 99.7%; with KM12 colon, 64.4%.
Regarding `Cc1ccccc1OCC(O)COc1ccccc1C`, the growth in the assay with SR leukemia was 114%; in the assay on RPMI-8226 leukemia it was 107%; in the assay on OVCAR-8 ovarian it was 91.1%; in the assay with OVCAR-5 ovarian, 103%; in the assay on OVCAR-4 ovarian it was 104%; with SK-OV-3 ovarian, 108%. The growth in the assay on IGROV1 ovarian was 85.1%; in the assay on OVCAR-3 ovarian it was 114%; in the assay on HS 578T breast, 117%; with NCI/ADR-RES ovarian it was 111%; with T-47D breast it was 88.7%; in the assay on BT-549 breast, 79.4%. In addition, the growth was 94.6% with MDA-MB-435 melanoma; 103% with SW-620 colon; 90.7% in the assay on MCF7 breast; 103% in the assay with HCT-116 colon; 573% in the assay on HCC-2998 colon; 103% in the assay with KM12 colon.
Regarding `N#C/C(=C\c1ccc(Cl)cc1Cl)C(=O)Nc1ncc(Cc2ccc(Cl)c(Cl)c2)s1`, the growth in the assay on SR leukemia was 59.6%; with RPMI-8226 leukemia, 92.9%; in the assay on OVCAR-8 ovarian, 91.6%; in the assay on OVCAR-5 ovarian, 71.5%; in the assay on OVCAR-4 ovarian it was 82.8%; with SK-OV-3 ovarian, 96.6%. In addition, the growth is 85.6% with IGROV1 ovarian; 98.9% in the assay on OVCAR-3 ovarian; 94.3% with HS 578T breast; 83.2% in the assay with NCI/ADR-RES ovarian; 58.5% in the assay on T-47D breast; 111% in the assay with BT-549 breast. Moreover, the growth in the assay with MDA-MB-435 melanoma is 60.8%; in the assay with SW-620 colon, 62.6%; in the assay on MCF7 breast, 84%; with HCT-116 colon, 78.5%; in the assay on HCC-2998 colon it was 87%; in the assay with KM12 colon, 80.1%.
